JMJD2A Tudor: qHTS Assay for Inhibitors of JMJD2A-Tudor Domain. Lysine-specific demethylase 4A (Homo sapiens), O75164. AlphaScreen JMJD2A-Tudor / H3K4me3 peptide binding. Potency, µM (series often up to 114 µM), for the others: top-dose activity change, negative = inhibition, hits mostly inhibitors. 390,000 compounds, 4.4% hits. AID 504339, 2011; also: % is scaled to controls: 0 for no effect and ±100 for the full control effect; nearly all actives have a fitted effect of over 50% in size
HP1b chromo inh: HTS for Inhibitors of HP1-beta Chromodomain Interactions with Methylated Histone Tails; AlphaScreen HP1-beta / biotin-H3K9me3 peptide binding; 390,000 compounds, 0.56% hits; Chromobox protein homolog 1 (Homo sapiens), P83916; AID 540317, 2011; Potency, µM (highest dose often 114 µM), for inactives: at the top dose activity change, negative = inhibition, most hits filed as inhibitors; also: nearly all actives have a fitted effect of over 70% in size
Target sequence (P83916 whole entry, looked up): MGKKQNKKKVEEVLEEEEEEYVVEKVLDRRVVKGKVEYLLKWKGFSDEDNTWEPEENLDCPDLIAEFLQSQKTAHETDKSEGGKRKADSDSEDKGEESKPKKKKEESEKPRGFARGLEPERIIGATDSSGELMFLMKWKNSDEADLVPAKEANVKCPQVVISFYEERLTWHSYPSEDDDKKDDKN
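Compound inhibition of the preformed complex between 50 nM HP1-beta and 50 nM biotinylated H3K9me3 peptide was read by AlphaScreen. Buffer was PBS pH 7.4 with 0.01% Tween-20. Incubations ran 30 min at room temperature, with 10 ug/mL donor/acceptor beads.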
Sfp inh: qHTS Assay for Inhibitors of Bacillus subtilis Sfp phosphopantetheinyl transferase (PPTase). 4'-phosphopantetheinyl transferase ffp (Bacillus subtilis), Q9F4F7. Biochemical Sfp PPTase activity, qHTS. Potency, µM, for the others: largest response in the series, negative = inhibition, hits mostly inhibitors. 310,000 compounds, 3.5% hits. AID 1490, 2009;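 also: the enzyme is Sfp with the accession as filed and its product quenches rhodamine fluorescence; 0% = enzyme reaction without inhibitor and -100% = no enzyme wells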
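Compounds were incubated with enzyme (final 15 nM) for 15 min at room temperature before substrate addition started the reaction. Fluorescence at 525 nm excitation, 598 nm emission was recorded immediately and after 30 minutes.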
BAZ2B inh: qHTS Assay for Inhibitors of BAZ2B | AID 504333, 2011 | AlphaScreen BAZ2B-H3K14Ac peptide displacement | Potency, µM (titrated, usually from 114 µM), for the others: at the top dose activity change, negative = inhibition, actives largely listed as inhibitors | 360,000 compounds, 4.4% hits; also: % is scaled to controls: 0 for no effect and ±100 for the full control effect; nearly all actives have a fitted effect of over 60% in size
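AlphaScreen displacement of biotin-H3(5-23)K14Ac peptide (50 nM final) from BAZ2B (50 nM final) in PBS pH 7.4, 0.01% Tween-20; complex preformed 30 min RT, then compounds (top 110 uM) 30 min RT, beads 20 min dark.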
G9a block: qHTS Assay for Inhibitors of Histone Lysine Methyltransferase G9a; 350,000 compounds, 8.8% hits; Potency, µM (doses to about 102 µM), without a hit: top-dose activity, negative = inhibition, usual class: inhibitors; G9a H3K9 monomethylation, AlphaScreen, 2 h; Histone-lysine N-methyltransferase EHMT2 (Homo sapiens), Q96KQ7; also: % is scaled to controls: 0 for no effect and ±100 for the full control effect; nearly all actives have a fitted effect of over 75% in size
Target sequence (Q96KQ7 913-1193 limits assumed): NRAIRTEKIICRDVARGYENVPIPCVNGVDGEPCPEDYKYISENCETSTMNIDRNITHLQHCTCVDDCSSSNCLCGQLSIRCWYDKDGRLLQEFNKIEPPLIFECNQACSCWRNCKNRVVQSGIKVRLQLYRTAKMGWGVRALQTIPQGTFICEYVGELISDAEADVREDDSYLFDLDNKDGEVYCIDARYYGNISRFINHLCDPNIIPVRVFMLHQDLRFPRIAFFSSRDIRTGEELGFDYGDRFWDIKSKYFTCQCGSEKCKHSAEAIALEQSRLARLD
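Readings reflect AlphaScreen signal from monomethyl-H3K9 antibody detection. HMT at 20 nM; substrate b-H3K9 500 nM; cofactor SAM 20 uM; 2 h RT reaction; compounds tested as titrations in qHTS with 15 min preincubation.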
* hit, by the source's call; [ ] = remark or other dose. This is a sample that favours compounds with a hit; in the whole collection about 12% have one here. Calls follow the shape of the dose curve; as a rule, active = well fitted curve in the direction sought with a large enough effect; inconclusive = small, poorly fitted or top-dose-only effect, or another doubt; inactive = no such curve, though single readings can be large; an effect the other way counts as inactive or inconclusive. Potency is read from the fitted curve at half-maximal effect.

`Cc1nc(NCCOc2ccccc2)sc1C(=O)Nc1ccccc1` gave JMJD2A Tudor -19%, HP1b chromo inh 25%, Sfp inh -5%, BAZ2B inh -26% and G9a block 45µM*.
CCOC(=O)N1CCN(C(=O)C2CCC(=O)N(CCCN3CCCC3=O)C2)CC1 (centres undefined) was read as JMJD2A Tudor -13%, HP1b chromo inh 22%, Sfp inh 8%, BAZ2B inh 0% and G9a block 13%.
`CC1CCCN(C(=O)COC(=O)Cn2cnc3ccccc32)C1` (centres undefined) gave JMJD2A Tudor -8% and HP1b chromo inh 36%.
For CC1=C(C)C[C@@]23CCCN2C(=O)CCC[C@H]3C1 the results were Sfp inh -3% and G9a block 21%[135 µM].
`CC12CCC(=O)C=C1CCC1C2CCC2(C)C(c3csc(N)n3)CCC12` (centres undefined) gave JMJD2A Tudor -5% and HP1b chromo inh 20%.
Screening CCOC(=O)c1ccc(N2CN=C3SCC(=O)N3C2)cc1 returned JMJD2A Tudor -6%, HP1b chromo inh 30%, Sfp inh 2%, BAZ2B inh 2% and G9a block 13%[59 µM].
For O=c1oc2ccccc2n1CCn1c2ccccc2c2nc3ccccc3nc21 the results were JMJD2A Tudor -19%, HP1b chromo inh 51%, Sfp inh 15%, BAZ2B inh 0% and G9a block 20µM*.
For O=C(c1ccccc1)c1coc(-c2ccccc2)c1 the results were JMJD2A Tudor 9% and HP1b chromo inh 70%.
`COc1cc2c(cc1NC(=O)c1cccc([N+](=O)[O-])c1)oc1ccccc12` gave JMJD2A Tudor -17%, HP1b chromo inh -14%, Sfp inh -6%, BAZ2B inh 4% and G9a block 50µM*.
For CCC(Oc1ccccc1)C(=O)NC1CCSC1=O (centres undefined) the results were JMJD2A Tudor -2%, HP1b chromo inh 49%, Sfp inh 12%, BAZ2B inh -15% and G9a block 45µM*.
Screening CCCCCC(=O)c1cc(CC(C(=O)OC)C(=O)OC)cc2cc(OC)c(OC)cc12 returned Sfp inh -6%.
`CCC1c2ccc(C)n2CCN1C(=O)Nc1cc(Cl)ccc1OC` (centres undefined) gave JMJD2A Tudor inconclusive, HP1b chromo inh 4%, Sfp inh -8%, BAZ2B inh -8% and G9a block -1%[59 µM].
COc1ccc2cc1Oc1ccc(cc1)CC1c3c(cc4c(c3Oc3cc5c(cc3OC)CCN(C)C5C2)OCO4)CCN1C (centres undefined) was read as Sfp inh 4% and G9a block -10%[2.33 µM].
CC(C)C/C=C1\CCc2c([nH]c3ccccc23)C1=O was read as JMJD2A Tudor 0%, HP1b chromo inh 25%, Sfp inh -1%, BAZ2B inh 3% and G9a block -3%.
For O=C(c1ccc2ccccc2c1)N1CCN(c2ccc(O)cc2)CC1 the results were JMJD2A Tudor inconclusive, HP1b chromo inh inconclusive, Sfp inh inconclusive, BAZ2B inh -37% and G9a block 32µM*.
`COc1ccccc1/C=C/C(=C1/C(=O)N(c2ccccc2)N=C1C)c1ccc(C)cc1` gave JMJD2A Tudor 2.8µM*, HP1b chromo inh 2.5µM*, Sfp inh 6%, BAZ2B inh 2.8µM* and G9a block inconclusive.
`NC(=O)CC(NC(=O)c1cccc(Br)c1)c1ccc(NC2CCCCCCCCCCC2)c([N+](=O)[O-])c1` (centres undefined) gave JMJD2A Tudor -10%, HP1b chromo inh 20%, Sfp inh -4%, BAZ2B inh -34% and G9a block 71µM*.
For COc1ccc(C(C)=O)cc1COc1ccc(F)cc1 the results were JMJD2A Tudor 28%, HP1b chromo inh 132%, Sfp inh -2%, BAZ2B inh -1% and G9a block 42%.
